# Whole data set: some 33,000 sequences, median “E-score (-0.5 to 0.5)” near -0.036, cut for the highest 2% near 0.37. For the sample, the highest values were picked, then their nearest neighbours and some sequences at random.
# Biological target: T1, Yer064c (UniProt P40041)
# T1 sequence: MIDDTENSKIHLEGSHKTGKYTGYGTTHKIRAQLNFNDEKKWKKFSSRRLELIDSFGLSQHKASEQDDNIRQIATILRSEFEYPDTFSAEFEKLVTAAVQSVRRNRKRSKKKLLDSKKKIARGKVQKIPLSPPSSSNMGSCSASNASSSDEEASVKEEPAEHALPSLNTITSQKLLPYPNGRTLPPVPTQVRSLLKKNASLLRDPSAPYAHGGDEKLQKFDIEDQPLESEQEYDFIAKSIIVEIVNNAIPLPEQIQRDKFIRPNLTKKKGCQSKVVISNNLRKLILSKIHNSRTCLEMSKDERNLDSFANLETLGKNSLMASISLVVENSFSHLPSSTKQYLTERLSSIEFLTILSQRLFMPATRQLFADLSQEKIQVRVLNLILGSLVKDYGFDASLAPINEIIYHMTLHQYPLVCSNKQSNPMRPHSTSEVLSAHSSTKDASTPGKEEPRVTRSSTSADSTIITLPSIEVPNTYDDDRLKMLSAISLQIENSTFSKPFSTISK
# Test: PBM E-score (8-mer binding enrichment) (E-score (-0.5 to 0.5)); higher = stronger / more preferred TF binding
# Details: protein concentration: 200 nM; construct: GST-full length
# Protocol: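 Universal 'all 10-mer' protein binding microarrays (Agilent AMADID 015681) probed with GST-tagged S. cerevisiae TFs (full-length or DBD) made by in vitro transcription/translation (PURExpress), about 100-200 nM. Bound TF was detected with fluorescent anti-GST. Each ungapped 8-mer (which stands for itself and its reverse complement) is scored by the PBM enrichment score (E-score), a modified Wilcoxon-Mann-Whitney statistic from -0.5 to +0.5, computed with the Universal PBM Analysis Suite. Scale: above 0.35 generally sequence-specific binding.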
row,Sequence,PBM E-score
1,CCAGTCAC,0.313
2,AGTCTCAC,0.337
3,ACTCAGTG,0.251
4,GGTCAGAC,0.0361
5,ACTCTTCG,0.213
6,CGTAGTAA,-0.0636
7,CCCGAGTC,0.329
8,AAGCACTG,0.0399
9,AAGTCGCA,0.257
10,CACTAAGA,0.119
11,CGTCAAAG,0.0679
12,GACGAAGA,0.0944
13,TATAATAA,0.115
14,TCTAGACA,0.128
15,TTGGCCAA,-0.142
16,ACGAGTAG,0.039
17,TCGTCACA,-0.0543
18,AATGGACC,0.0237
19,CATGATTA,0.453
20,GAAGACCC,-0.0698
21,AGCGACCC,-0.196
22,ATTACTCA,0.329

row,Sequence,PBM E-score
1,CGTCAATA,-0.192
2,AGAACGTG,-0.217
3,CAAGACGC,-0.166
4,AACTCATA,0.275
5,AGTCGTAT,0.379
6,AAATCAGA,0.158
7,ATGATTAC,0.472
8,AACAGTCT,0.204
9,CTAGTAGA,0.0545
10,AGTCAGAA,0.434
11,ATTAGAAT,0.186
12,TACTTACA,-0.0596
13,AGGACTTC,0.201
14,AGACTCAG,0.434
15,CTGTAGTC,0.416
16,GCGAAAAC,-0.131
17,AGTAAGTC,0.354
18,TAGCTAAA,0.0446
19,AAATGAGT,0.427
20,ATAGTCAG,0.454
21,AGACCAAA,0.0161
22,GGTGACCA,0.0718

row,Sequence,PBM E-score
1,CCGTAGGC,-0.119
2,TCTCATCA,0.115
3,GAGGACTC,0.387
4,GTATTGTA,-0.0603
5,GAGAATCA,0.392
6,TAGTCACA,0.478
7,ATTCCATA,-0.0291
8,CCATCCGA,0.161
9,AGACTCAA,0.444
10,GTTAATAA,0.117
11,ACTCACCA,0.388
12,GATTAACA,0.367
13,GCCCTAGA,-0.316
14,TACAGTGA,0.211
15,CCCACGTC,-0.157
16,AGCTGACT,0.458
17,GCCCCGGA,-0.22
18,CCGGATTA,-0.0124
19,AAACATTG,-0.0364
20,AATCACCT,0.438
21,ACACATCG,0.158
22,CGGAGTCC,0.307

row,Sequence,PBM E-score
1,ACGTTATA,0.0989
2,CGAACTCA,0.225
3,TCTCATAA,0.209
4,CATTTCGA,-0.0334
5,CATGTTCC,-0.138
6,ATTGATTC,0.301
7,AAACTAAA,0.0515
8,CCGAAAAA,0.0649
9,GGACGTCA,-0.0394
10,AATATCCG,-0.0742
11,TACTCTGA,0.156
12,GAACTAAC,-0.0243
13,CCTGGACA,-0.127
14,GACTCCCA,0.381
15,CGCCTCGC,-0.087
16,ACGAGTCG,0.383
17,GGCGACGA,-0.226
18,GCCAAGGC,-0.214
19,ACCCCAAT,-0.114
20,CGAGTCCC,0.24

# — the supplement of paper PMC3334620
